# The list is not random: actives were taken first. Their share in the collection is about 3.9%.
# Peg3 promoter = Peg3 promoter-driven luciferase inhibitors, primary screen, cell-based, HeLa, luciferase luminescence | HeLa PEG-Prom luciferase reporter, overnight | inhibition, % at 20 µM | actives 1.7% (n = 360,000) | AID 588405, 2011;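 active means inhibition of at least 50% at 20 µM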
# TROY NFkB inh = inhibitors of TROY-driven NF-kB signaling, primary screen, Q293 LMP1-TROYcd cells, NF-kB luciferase, uHTS; Q293 LMP1-TROYcd NF-kB luciferase reporter, 4 h; inhibition, % at 10 µM; actives 0.98% (n = 360,000); AID 1347056, 2019;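 active means compounds whose plate-normalised and pattern-corrected inhibition of the luciferase reporter signal at the single screening dose is 50% or more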
# TWEAK Fn14 block = inhibitors of TWEAK-Fn14 signaling, primary screen, luciferase reporter cells, uHTS; TWEAK-stimulated Fn14 reporter cells, luciferase luminescence, 8 h; inhibition, % at 10 µM; actives 2% (n = 360,000); in the data active means inhibition above about 50%
# HIF-2a block = HIF-2a reporter inhibitors, primary screen, luminescence, 786-0 RCC cells; AID 624352, 2012; 786-0 RCC cells HIF-2a reporter, luciferase luminescence, overnight; actives 0.72% (n = 360,000); inhibition, % at 18.8 µM;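 active means inhibition of the luminescence signal of 40% or more relative to plate controls, in a single-dose primary screen at 18.75 µM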
# KKLEB cytotox = cytotoxicity in KKLEB CF airway cells, primary screen, cytotoxicity control for CF NF-kB inhibitor project, cell-based, uHTS, fluorescence assay plates | actives 0.36% (n = 360,000) | activity change (cytotoxicity), % at 5 µM | AID 602141, 2011 | KKLEB CF airway cells viability, ATPlite luminescence, overnight; hits give low values; cells stimulated with P. aeruginosa culture filtrate;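 active means corrected activity change at or below -50% at 5 µM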
# CF NFkB block = inhibitors of PAF-induced NF-kB signaling, primary screen, cell-based, GFP fluorescence, uHTS | KKLEB NF-kB-GFP reporter, GFP fluorescence overnight | inhibition, % at 5 µM | actives 0.86% (n = 360,000) | AID 588850, 2011;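 active means at least 50% inhibition at 5 µM, scaled per plate between neutral and stimulator controls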;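 further: PAF is a Pseudomonas aeruginosa culture filtrate used as stimulus; plate controls were PAF-stimulated DMSO wells for no effect and unstimulated DMSO wells for full effect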
# Mdm2 MdmX conf = retested Mdm2-MdmX interaction blockers, confirmation, cell-based, luminescence, single concentration, set 2 | shares compounds with HIF-2a block | SaOS-2 split-luciferase Mdm2/MdmX complementation | inhibition, % at 8 µM | actives 99% (n = 740);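 active means mean inhibition of the luminescence signal across two replicates at or above 26 percent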
# Target sequence (O15151 whole entry, looked up): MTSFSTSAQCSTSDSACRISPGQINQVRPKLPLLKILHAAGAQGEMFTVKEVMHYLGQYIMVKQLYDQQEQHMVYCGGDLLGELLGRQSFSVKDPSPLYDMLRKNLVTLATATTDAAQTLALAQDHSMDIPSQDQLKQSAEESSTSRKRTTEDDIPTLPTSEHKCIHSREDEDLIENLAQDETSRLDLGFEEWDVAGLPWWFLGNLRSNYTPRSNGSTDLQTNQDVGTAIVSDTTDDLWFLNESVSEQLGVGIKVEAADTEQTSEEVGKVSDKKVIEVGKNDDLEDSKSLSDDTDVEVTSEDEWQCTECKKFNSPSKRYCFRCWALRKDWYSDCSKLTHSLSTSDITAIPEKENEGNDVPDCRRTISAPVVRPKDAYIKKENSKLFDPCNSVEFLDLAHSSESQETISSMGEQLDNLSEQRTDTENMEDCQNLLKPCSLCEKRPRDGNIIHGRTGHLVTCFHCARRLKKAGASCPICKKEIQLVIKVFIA
# Target sequence (Q00987 whole entry, looked up): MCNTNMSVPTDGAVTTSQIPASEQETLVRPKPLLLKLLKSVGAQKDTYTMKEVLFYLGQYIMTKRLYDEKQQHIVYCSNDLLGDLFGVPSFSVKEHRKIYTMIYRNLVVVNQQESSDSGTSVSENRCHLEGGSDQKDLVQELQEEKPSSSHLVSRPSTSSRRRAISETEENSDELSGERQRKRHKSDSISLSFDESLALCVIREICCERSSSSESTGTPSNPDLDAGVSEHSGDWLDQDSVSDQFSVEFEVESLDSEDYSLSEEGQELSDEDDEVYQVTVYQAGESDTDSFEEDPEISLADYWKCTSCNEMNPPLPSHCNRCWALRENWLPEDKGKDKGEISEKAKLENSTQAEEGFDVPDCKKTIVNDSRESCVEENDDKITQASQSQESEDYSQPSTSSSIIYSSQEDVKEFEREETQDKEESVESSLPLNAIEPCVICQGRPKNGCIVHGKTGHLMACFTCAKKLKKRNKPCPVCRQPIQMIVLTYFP
# HIF-2a inh conf = HIF-2a reporter inhibitor retest, confirmation, luminescence, 786-0 RCC cells; inhibition, % at 18.8 µM; actives 56% (n = 1,800); HIF-2a luciferase reporter luminescence, overnight; shares compounds with HIF-2a block;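 active means mean inhibition across four replicates of at least 40 percent at the single tested concentration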
# HIF-1a counter = HIF-1a luciferase reporter signal reduction – MiaPaCa-2 cells, single concentration, counter-screen for HIF-2a inhibitor project, confirmation. shares compounds with HIF-2a block. MiaPaCa-2 HIF-1a luciferase reporter, desferoxamine, overnight. inhibition, % at 18.8 µM. actives 72% (n = 1,800);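 active means mean inhibition of the reporter signal across four replicates at the single tested dose of 50% or more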
# An asterisk follows results filed as active; / = not tested or not shown.
SMILES,Peg3 promoter,TROY NFkB inh,TWEAK Fn14 block,HIF-2a block,KKLEB cytotox,CF NFkB block,HIF-2a inh conf,HIF-1a counter,others
CCN(CCNC(=O)c1ccc(C#N)cc1)c1cccc(C)c1,-3,-17,-8,4,-10,-8,/,/,
CC1(C)CC(=O)C2=C(C1)OC1=C(C(=O)CC(C)(C)C1)C2c1ccc(O)cc1O,108*,82*,104*,93*,-54*,97*,97*,106*,Mdm2 MdmX conf=103*
O=C(Nc1ccncc1)c1ccc(Cl)c(S(=O)(=O)N2CCc3ccccc32)c1,45,46,78*,50*,-31,26,-7,8,
CCOC(=O)C1=C(O)/C(=C/c2cn(CC(=O)NCC3CCCO3)c3ccccc23)SC1=Nc1ccc(C)cc1 (stereo unspecified),59*,0,26,-19,-56*,58*,/,/,Mdm2 MdmX conf=86*
O=c1cnc(-c2ccc(Cl)cc2)cn1O,-7,-18,7,18,-18,1,/,/,
O=C(O)CCCCCCCCCCC1CCC(O)C1O (stereo unspecified),12,29,44,54*,-6,12,75*,52*,
COc1cc(C(C[N+](=O)[O-])c2c(-c3ccccc3)cc3ccccn23)cc(OC)c1OC (stereo unspecified),9,-12,2,43*,10,-9,-38,68*,
O=C(COC(=O)C1CC(=O)N(Cc2ccccc2)C1)Nc1ccc([N+](=O)[O-])cc1Br (stereo unspecified),-7,-2,14,-2,9,-19,/,/,
O=C1C(=O)c2ccc(-c3ccccc3)cc2-c2ccccc21,101*,83*,107*,93*,-100*,102*,/,/,Mdm2 MdmX conf=103*
Nc1nc2n(n1)C(c1cccs1)CC(c1ccc(Br)cc1)N2 (stereo unspecified),-12,-21,34,-81,-6,-86,/,/,
Cc1cc2[nH]c3c4ccccc4nc(C)c3c2cc1C,106*,78*,-72,92*,-68*,-50,-4,105*,
CC(C)C(NC(=O)OCc1ccccc1)C(=O)NC(Cc1c[nH]c2ccccc12)C(=O)O (stereo unspecified),-8,13,3,17,-28,8,/,/,
CCCCn1c(/N=C/c2cc(OC)ccc2O)nc2ccccc21,0,15,4,17,0,-5,/,/,
C=CCNc1nc(-c2cc3ccccc3o2)cs1,-170,-36,-17,-159,3,-6,/,/,
CCc1nc2c(OCc3cc(Cl)cc(Cl)c3)cccn2c1N(C)C(=O)c1ccc(C)cc1,19,1,-36,-12,-14,-6,/,/,
NC(=O)C1=C(c2ccccc2)c2ccccc2C1=O,22,40,8,51*,-11,16,39,-3,
Cc1c(CCC(=O)O)c(=O)oc2cc3oc4c(c3cc12)CCCC4,-75,12,51*,74*,13,-18,83*,47,
COc1cccc(C(=O)/C=C/c2ccc(OCC#N)c(OC)c2)c1,107*,1,84*,85*,-28,12,42*,105*,
COc1cccc(-n2c(SCC(=O)N3CCOCC3)nnc2-c2c[nH]c3ccccc23)c1,7,-6,-9,-12,-26,30,/,/,
COC(=O)c1cc(S(=O)(=O)NCc2ccc(F)cc2)cn1C,10,-10,-10,9,21,-6,/,/,
COc1ccc(/C=C/C(=O)c2ccc([N+](=O)[O-])o2)cc1OC,/,/,/,/,/,/,/,/,Mdm2 MdmX conf=99*
COc1ccccc1NC(=S)N1CCc2cc(OC)c(OC)cc2C1,-12,4,-2,10,2,-1,/,/,
O=C(OCc1ccc(Br)cc1)c1cc([N+](=O)[O-])ccc1N1CCOCC1,0,-23,0,12,-4,-3,/,/,
Cc1ccccc1NC(=O)c1cccc(NC(=O)c2ccco2)c1,-6,-1,-5,-13,-16,23,/,/,
COc1ccc(-c2cc(C3CC3)nc(SCC(=O)c3cccs3)c2C#N)cc1,23,9,-13,20,-21,-7,/,/,
SMILES,Peg3 promoter,TROY NFkB inh,TWEAK Fn14 block,HIF-2a block,KKLEB cytotox,CF NFkB block,HIF-2a inh conf,HIF-1a counter,others
COc1ccc(C(=O)NCCNc2nc3cc(C)cc(C)c3cc2C#N)c(OC)c1,/,/,/,66*,/,/,82*,98*,
CCOC(=O)C1CCN(S(=O)(=O)c2cccc3nonc23)CC1,0,5,0,11,6,-27,/,/,
O=C(CCl)N=c1sccn1Cc1ccccc1Cl,24,4,-1,8,-68*,78*,/,/,Mdm2 MdmX conf=103*
CCN(CC)c1ccc2c(c1)oc(=O)c1c(Cl)cc(=O)oc12,101*,-44,76*,93*,-34,8,/,/,Mdm2 MdmX conf=103*
COc1c(Cl)cc(Cl)cc1/C=C/C(=O)c1ccc(NC(=O)c2cccs2)cc1,100*,3,79*,87*,-82*,88*,-97,107*,Mdm2 MdmX conf=99*
CCOC(=O)C(CC)(CC)C(=O)/C=C/c1cccc(Br)c1,109*,2,59*,87*,1,24,69*,104*,
CC1(C)C[C@H](O)[C@]2(CO)CC[C@]3(C)C(=CCC4[C@@]5(C)CC[C@H](O)C(C)(C)C5CC[C@]43C)[C@@H]2C1 (stereo partly specified),9,2,-47,8,-6,19,/,/,
CC(C)Oc1cc(F)ccc1-c1cc(C(=O)NCC2CCCCC2)[nH]n1,11,0,2,2,-1,11,/,/,
COc1ccc(S(=O)(=O)NCCC(=O)NC2CCCCC2C)cc1[N+](=O)[O-] (stereo unspecified),4,14,2,-7,18,-9,/,/,
NS(=O)(=O)c1ccc(CCNC(=O)CN2CCCCC2)cc1,26,8,5,4,17,10,/,/,

# Compound activity from PubChem BioAssay.
